Experimental data as given in article PMC11006913.

Key:
Experiment in all cases: PBM; 200 nM protein, PBS
Settings in all cases: dsDNA, one strand shown
[1] = molecular target: T1, VENTX (Homo sapiens, UniProt O95231 78-163, R121Q)
T1 sequence: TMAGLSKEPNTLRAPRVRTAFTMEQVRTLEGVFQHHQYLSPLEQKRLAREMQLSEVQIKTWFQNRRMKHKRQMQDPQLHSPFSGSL

[2] = molecular target: HOXA4 (Homo sapiens, UniProt Q00056 201-287, W262R)
[3] = molecular target: HOXA7 (Homo sapiens, UniProt P31268 116-202)
[4] = molecular target: ALX4 (Homo sapiens, UniProt Q9H161 200-286)
Chain of ALX4 (Homo sapiens, UniProt Q9H161 200-286) (Q9H161 200-286): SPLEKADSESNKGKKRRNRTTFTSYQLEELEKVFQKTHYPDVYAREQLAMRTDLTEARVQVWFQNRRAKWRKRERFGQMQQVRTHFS

[5] = molecular target: PRRX1 (Homo sapiens, UniProt P54821 80-166, F113S)
Chain of PRRX1 (Homo sapiens, UniProt P54821 80-166, F113S) (P54821 80-166 F113S): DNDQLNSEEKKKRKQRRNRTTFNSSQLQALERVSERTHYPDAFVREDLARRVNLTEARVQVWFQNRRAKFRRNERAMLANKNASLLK

[6] = molecular target: HOXB6 (Homo sapiens, UniProt P17509 132-218, K202E)
Chain of HOXB6 (Homo sapiens, UniProt P17509 132-218, K202E) (P17509 132-218 K202E): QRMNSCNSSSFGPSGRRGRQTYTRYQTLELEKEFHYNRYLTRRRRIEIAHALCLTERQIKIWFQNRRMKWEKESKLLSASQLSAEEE

[7] = molecular target: ALX4 (Homo sapiens, UniProt Q9H161 200-286, Q225E)
Chain of ALX4 (Homo sapiens, UniProt Q9H161 200-286, Q225E) (Q9H161 200-286 Q225E): as the sequence (Q9H161 200-286) above, with Q26E counted along it

[8] = molecular target: HOXA2 (Homo sapiens, UniProt O43364 129-215, R185T)
Chain of HOXA2 (O43364 129-215 R185T): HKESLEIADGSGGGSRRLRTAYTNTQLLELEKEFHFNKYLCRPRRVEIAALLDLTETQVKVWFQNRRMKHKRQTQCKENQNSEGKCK

[9] = molecular target: HOXA4 (Homo sapiens, UniProt Q00056 201-287, R217L)
Chain of HOXA4 (Homo sapiens, UniProt Q00056 201-287, R217L) (Q00056 201-287 R217L): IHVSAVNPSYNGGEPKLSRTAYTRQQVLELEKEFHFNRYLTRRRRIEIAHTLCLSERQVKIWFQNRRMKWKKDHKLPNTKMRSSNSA

[10] = molecular target: MSX2 (Homo sapiens, UniProt P35548 130-214, R199I)
Chain of MSX2 (Homo sapiens, UniProt P35548 130-214, R199I) (P35548 130-214 R199I): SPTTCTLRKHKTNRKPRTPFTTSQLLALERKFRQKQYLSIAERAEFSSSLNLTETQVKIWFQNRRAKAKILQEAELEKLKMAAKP

[11] = molecular target: HOXA4 (Homo sapiens, UniProt Q00056 201-287)
Chain of HOXA4 (Homo sapiens, UniProt Q00056 201-287) (Q00056 201-287): as the sequence (Q00056 201-287 R217L) above, with L17R counted along it

[12] = molecular target: MSX2 (Homo sapiens, UniProt P35548 130-214)
Chain of MSX2 (Homo sapiens, UniProt P35548 130-214) (P35548 130-214): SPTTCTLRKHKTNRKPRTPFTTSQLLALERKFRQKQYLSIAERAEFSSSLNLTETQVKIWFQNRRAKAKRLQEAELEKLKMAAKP

[13] = molecular target: VAX1 (Homo sapiens, UniProt Q5SQQ9 86-172)
Chain of VAX1 (Homo sapiens, UniProt Q5SQQ9 86-172) (Q5SQQ9 86-172): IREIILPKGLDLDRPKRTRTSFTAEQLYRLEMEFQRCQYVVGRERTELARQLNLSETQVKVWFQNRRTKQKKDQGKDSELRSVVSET

[14] = molecular target: MSX2 (Homo sapiens, UniProt P35548 130-214, F161Y)
Chain of MSX2 (Homo sapiens, UniProt P35548 130-214, F161Y) (P35548 130-214 F161Y): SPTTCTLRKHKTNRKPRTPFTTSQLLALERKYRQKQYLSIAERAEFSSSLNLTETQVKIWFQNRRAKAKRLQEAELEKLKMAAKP

[15] = molecular target: VAX1 (Homo sapiens, UniProt Q5SQQ9 86-172, T142I)
Chain of VAX1 (Homo sapiens, UniProt Q5SQQ9 86-172, T142I) (Q5SQQ9 86-172 T142I): as the sequence (Q5SQQ9 86-172) above, with T57I counted along it

[16] = molecular target: HOXA7 (Homo sapiens, UniProt P31268 116-202, W177C)
Chain of HOXA7 (Homo sapiens, UniProt P31268 116-202, W177C) (P31268 116-202 W177C): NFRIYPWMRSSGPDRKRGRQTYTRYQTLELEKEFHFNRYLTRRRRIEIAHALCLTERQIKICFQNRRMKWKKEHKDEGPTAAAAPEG

[17] = molecular target: HOXA4 (Homo sapiens, UniProt Q00056 201-287, W262F)
Chain of HOXA4 (Homo sapiens, UniProt Q00056 201-287, W262F) (Q00056 201-287 W262F): as the sequence (Q00056 201-287 R217L) above, with L17R, W62F counted along it

[18] = molecular target: PRRX1 (Homo sapiens, UniProt P54821 80-166)
Chain of PRRX1 (Homo sapiens, UniProt P54821 80-166) (P54821 80-166): as the sequence (P54821 80-166 F113S) above, with S34F counted along it

[19] = molecular target: VAX1 (Homo sapiens, UniProt Q5SQQ9 86-172, K157R)
Chain of VAX1 (Homo sapiens, UniProt Q5SQQ9 86-172, K157R) (Q5SQQ9 86-172 K157R): as the sequence (Q5SQQ9 86-172) above, with K72R counted along it

[20] = molecular target: HOXB6 (Homo sapiens, UniProt P17509 132-218)
Chain of HOXB6 (Homo sapiens, UniProt P17509 132-218) (P17509 132-218): as the sequence (P17509 132-218 K202E) above, with E71K counted along it

Chain of HOXA4 (Homo sapiens, UniProt Q00056 201-287, W262R) (Q00056 201-287 W262R): as the sequence (Q00056 201-287 R217L) above, with L17R, W62R counted along it
Chain of HOXA7 (Homo sapiens, UniProt P31268 116-202) (P31268 116-202): as the sequence (P31268 116-202 W177C) above, with C62W counted along it

Row | Sequence | binding signal [1] | binding signal [2] | binding signal [3] | binding signal [4] | binding signal [5] | binding signal [6] | binding signal [7] | binding signal [8] | binding signal [9] | binding signal [10] | binding signal [11] | binding signal [12] | binding signal [13] | binding signal [14] | binding signal [15] | binding signal [16] | binding signal [17] | binding signal [18] | binding signal [19] | binding signal [20]
1 | GCTAATTA | 13 upbm affinity estimate (log intensity, higher = more binding, comparable within an allelic series) | 10.8 upbm affinity estimate (log intensity, higher = more binding, comparable within an allelic series) | 12.1 upbm affinity estimate (log intensity, higher = more binding, comparable within an allelic series) | 14.6 upbm affinity estimate (log intensity, higher = more binding, comparable within an allelic series) | 12 upbm affinity estimate (log intensity, higher = more binding, comparable within an allelic series) | 10.1 upbm affinity estimate (log intensity, higher = more binding, comparable within an allelic series) | 14.4 upbm affinity estimate (log intensity, higher = more binding, comparable within an allelic series) | 14.2 upbm affinity estimate (log intensity, higher = more binding, comparable within an allelic series) | 13 upbm affinity estimate (log intensity, higher = more binding, comparable within an allelic series) | 13.5 upbm affinity estimate (log intensity, higher = more binding, comparable within an allelic series) | 14.3 upbm affinity estimate (log intensity, higher = more binding, comparable within an allelic series) | 14.3 upbm affinity estimate (log intensity, higher = more binding, comparable within an allelic series) | 14 upbm affinity estimate (log intensity, higher = more binding, comparable within an allelic series) | 13.8 upbm affinity estimate (log intensity, higher = more binding, comparable within an allelic series) | 14.1 upbm affinity estimate (log intensity, higher = more binding, comparable within an allelic series) | 8.89 upbm affinity estimate (log intensity, higher = more binding, comparable within an allelic series) | 13 upbm affinity estimate (log intensity, higher = more binding, comparable within an allelic series) | 13.7 upbm affinity estimate (log intensity, higher = more binding, comparable within an allelic series) | 14.2 upbm affinity estimate (log intensity, higher = more binding, comparable within an allelic series) | 12.5 upbm affinity estimate (log intensity, higher = more binding, comparable within an allelic series)
2 | GTTAATTA | 12.5 upbm affinity estimate (log intensity, higher = more binding, comparable within an allelic series) | 11 upbm affinity estimate (log intensity, higher = more binding, comparable within an allelic series) | 12.2 upbm affinity estimate (log intensity, higher = more binding, comparable within an allelic series) | 14.5 upbm affinity estimate (log intensity, higher = more binding, comparable within an allelic series) | 12 upbm affinity estimate (log intensity, higher = more binding, comparable within an allelic series) | 10.2 upbm affinity estimate (log intensity, higher = more binding, comparable within an allelic series) | 14.5 upbm affinity estimate (log intensity, higher = more binding, comparable within an allelic series) | 13.9 upbm affinity estimate (log intensity, higher = more binding, comparable within an allelic series) | 13.2 upbm affinity estimate (log intensity, higher = more binding, comparable within an allelic series) | 13.1 upbm affinity estimate (log intensity, higher = more binding, comparable within an allelic series) | 14.3 upbm affinity estimate (log intensity, higher = more binding, comparable within an allelic series) | 14 upbm affinity estimate (log intensity, higher = more binding, comparable within an allelic series) | 13.8 upbm affinity estimate (log intensity, higher = more binding, comparable within an allelic series) | 13.6 upbm affinity estimate (log intensity, higher = more binding, comparable within an allelic series) | 13.9 upbm affinity estimate (log intensity, higher = more binding, comparable within an allelic series) | 8.93 upbm affinity estimate (log intensity, higher = more binding, comparable within an allelic series) | 13 upbm affinity estimate (log intensity, higher = more binding, comparable within an allelic series) | 13.6 upbm affinity estimate (log intensity, higher = more binding, comparable within an allelic series) | 13.9 upbm affinity estimate (log intensity, higher = more binding, comparable within an allelic series) | 12.5 upbm affinity estimate (log intensity, higher = more binding, comparable within an allelic series)
3 | ATAATTAA | 12.1 upbm affinity estimate (log intensity, higher = more binding, comparable within an allelic series) | 10.9 upbm affinity estimate (log intensity, higher = more binding, comparable within an allelic series) | 12.1 upbm affinity estimate (log intensity, higher = more binding, comparable within an allelic series) | 14.5 upbm affinity estimate (log intensity, higher = more binding, comparable within an allelic series) | 12 upbm affinity estimate (log intensity, higher = more binding, comparable within an allelic series) | 10.3 upbm affinity estimate (log intensity, higher = more binding, comparable within an allelic series) | 14.2 upbm affinity estimate (log intensity, higher = more binding, comparable within an allelic series) | 13.6 upbm affinity estimate (log intensity, higher = more binding, comparable within an allelic series) | 13 upbm affinity estimate (log intensity, higher = more binding, comparable within an allelic series) | 13 upbm affinity estimate (log intensity, higher = more binding, comparable within an allelic series) | 14.3 upbm affinity estimate (log intensity, higher = more binding, comparable within an allelic series) | 13.9 upbm affinity estimate (log intensity, higher = more binding, comparable within an allelic series) | 13.5 upbm affinity estimate (log intensity, higher = more binding, comparable within an allelic series) | 13.5 upbm affinity estimate (log intensity, higher = more binding, comparable within an allelic series) | 13.7 upbm affinity estimate (log intensity, higher = more binding, comparable within an allelic series) | 8.99 upbm affinity estimate (log intensity, higher = more binding, comparable within an allelic series) | 12.6 upbm affinity estimate (log intensity, higher = more binding, comparable within an allelic series) | 13.7 upbm affinity estimate (log intensity, higher = more binding, comparable within an allelic series) | 13.5 upbm affinity estimate (log intensity, higher = more binding, comparable within an allelic series) | 12.4 upbm affinity estimate (log intensity, higher = more binding, comparable within an allelic series)
4 | CATAATTA | 12 upbm affinity estimate (log intensity, higher = more binding, comparable within an allelic series) | 10.9 upbm affinity estimate (log intensity, higher = more binding, comparable within an allelic series) | 12 upbm affinity estimate (log intensity, higher = more binding, comparable within an allelic series) | 14.2 upbm affinity estimate (log intensity, higher = more binding, comparable within an allelic series) | 11.6 upbm affinity estimate (log intensity, higher = more binding, comparable within an allelic series) | 10.2 upbm affinity estimate (log intensity, higher = more binding, comparable within an allelic series) | 13.7 upbm affinity estimate (log intensity, higher = more binding, comparable within an allelic series) | 13.6 upbm affinity estimate (log intensity, higher = more binding, comparable within an allelic series) | 12.7 upbm affinity estimate (log intensity, higher = more binding, comparable within an allelic series) | 12.8 upbm affinity estimate (log intensity, higher = more binding, comparable within an allelic series) | 14.3 upbm affinity estimate (log intensity, higher = more binding, comparable within an allelic series) | 13.9 upbm affinity estimate (log intensity, higher = more binding, comparable within an allelic series) | 13.6 upbm affinity estimate (log intensity, higher = more binding, comparable within an allelic series) | 13.5 upbm affinity estimate (log intensity, higher = more binding, comparable within an allelic series) | 13.6 upbm affinity estimate (log intensity, higher = more binding, comparable within an allelic series) | 9.06 upbm affinity estimate (log intensity, higher = more binding, comparable within an allelic series) | 12.2 upbm affinity estimate (log intensity, higher = more binding, comparable within an allelic series) | 13.6 upbm affinity estimate (log intensity, higher = more binding, comparable within an allelic series) | 13.7 upbm affinity estimate (log intensity, higher = more binding, comparable within an allelic series) | 12.4 upbm affinity estimate (log intensity, higher = more binding, comparable within an allelic series)
5 | GTAATTAC | 12.4 upbm affinity estimate (log intensity, higher = more binding, comparable within an allelic series) | 10.8 upbm affinity estimate (log intensity, higher = more binding, comparable within an allelic series) | 12.5 upbm affinity estimate (log intensity, higher = more binding, comparable within an allelic series) | 14.3 upbm affinity estimate (log intensity, higher = more binding, comparable within an allelic series) | 11.5 upbm affinity estimate (log intensity, higher = more binding, comparable within an allelic series) | 10.4 upbm affinity estimate (log intensity, higher = more binding, comparable within an allelic series) | 13.5 upbm affinity estimate (log intensity, higher = more binding, comparable within an allelic series) | 14.1 upbm affinity estimate (log intensity, higher = more binding, comparable within an allelic series) | 13.2 upbm affinity estimate (log intensity, higher = more binding, comparable within an allelic series) | 13.2 upbm affinity estimate (log intensity, higher = more binding, comparable within an allelic series) | 14.3 upbm affinity estimate (log intensity, higher = more binding, comparable within an allelic series) | 14.2 upbm affinity estimate (log intensity, higher = more binding, comparable within an allelic series) | 13.9 upbm affinity estimate (log intensity, higher = more binding, comparable within an allelic series) | 13.9 upbm affinity estimate (log intensity, higher = more binding, comparable within an allelic series) | 13.9 upbm affinity estimate (log intensity, higher = more binding, comparable within an allelic series) | 9.01 upbm affinity estimate (log intensity, higher = more binding, comparable within an allelic series) | 12.5 upbm affinity estimate (log intensity, higher = more binding, comparable within an allelic series) | 13.5 upbm affinity estimate (log intensity, higher = more binding, comparable within an allelic series) | 13.9 upbm affinity estimate (log intensity, higher = more binding, comparable within an allelic series) | 12.8 upbm affinity estimate (log intensity, higher = more binding, comparable within an allelic series)
6 | ACTAATTG | 12.3 upbm affinity estimate (log intensity, higher = more binding, comparable within an allelic series) | 10.5 upbm affinity estimate (log intensity, higher = more binding, comparable within an allelic series) | – | 13.9 upbm affinity estimate (log intensity, higher = more binding, comparable within an allelic series) | 11.2 upbm affinity estimate (log intensity, higher = more binding, comparable within an allelic series) | – | 13.4 upbm affinity estimate (log intensity, higher = more binding, comparable within an allelic series) | 13.2 upbm affinity estimate (log intensity, higher = more binding, comparable within an allelic series) | 11.8 upbm affinity estimate (log intensity, higher = more binding, comparable within an allelic series) | 13.1 upbm affinity estimate (log intensity, higher = more binding, comparable within an allelic series) | 13.7 upbm affinity estimate (log intensity, higher = more binding, comparable within an allelic series) | 14 upbm affinity estimate (log intensity, higher = more binding, comparable within an allelic series) | 13.3 upbm affinity estimate (log intensity, higher = more binding, comparable within an allelic series) | 13.7 upbm affinity estimate (log intensity, higher = more binding, comparable within an allelic series) | 13 upbm affinity estimate (log intensity, higher = more binding, comparable within an allelic series) | – | 11.4 upbm affinity estimate (log intensity, higher = more binding, comparable within an allelic series) | 13.3 upbm affinity estimate (log intensity, higher = more binding, comparable within an allelic series) | 13.3 upbm affinity estimate (log intensity, higher = more binding, comparable within an allelic series) | –
7 | CCAGGTCC | 7.92 upbm affinity estimate (log intensity, higher = more binding, comparable within an allelic series) | – | – | – | – | – | – | 7.34 upbm affinity estimate (log intensity, higher = more binding, comparable within an allelic series) | – | – | – | – | – | – | – | – | – | – | – | –
8 | AATTAGTC | – | – | – | – | – | – | 12.8 upbm affinity estimate (log intensity, higher = more binding, comparable within an allelic series) | – | – | 12.3 upbm affinity estimate (log intensity, higher = more binding, comparable within an allelic series) | – | 13.5 upbm affinity estimate (log intensity, higher = more binding, comparable within an allelic series) | – | 13 upbm affinity estimate (log intensity, higher = more binding, comparable within an allelic series) | – | – | – | – | 12.3 upbm affinity estimate (log intensity, higher = more binding, comparable within an allelic series) | –
9 | ACAATTAA | 11.7 upbm affinity estimate (log intensity, higher = more binding, comparable within an allelic series) | 10.5 upbm affinity estimate (log intensity, higher = more binding, comparable within an allelic series) | 11.6 upbm affinity estimate (log intensity, higher = more binding, comparable within an allelic series) | 13.7 upbm affinity estimate (log intensity, higher = more binding, comparable within an allelic series) | 11.2 upbm affinity estimate (log intensity, higher = more binding, comparable within an allelic series) | 10.1 upbm affinity estimate (log intensity, higher = more binding, comparable within an allelic series) | 12.9 upbm affinity estimate (log intensity, higher = more binding, comparable within an allelic series) | 12.6 upbm affinity estimate (log intensity, higher = more binding, comparable within an allelic series) | 12 upbm affinity estimate (log intensity, higher = more binding, comparable within an allelic series) | 12.8 upbm affinity estimate (log intensity, higher = more binding, comparable within an allelic series) | 13.8 upbm affinity estimate (log intensity, higher = more binding, comparable within an allelic series) | 13.7 upbm affinity estimate (log intensity, higher = more binding, comparable within an allelic series) | – | 13.4 upbm affinity estimate (log intensity, higher = more binding, comparable within an allelic series) | 12.5 upbm affinity estimate (log intensity, higher = more binding, comparable within an allelic series) | 8.88 upbm affinity estimate (log intensity, higher = more binding, comparable within an allelic series) | 11.5 upbm affinity estimate (log intensity, higher = more binding, comparable within an allelic series) | 13.3 upbm affinity estimate (log intensity, higher = more binding, comparable within an allelic series) | 12.3 upbm affinity estimate (log intensity, higher = more binding, comparable within an allelic series) | 11.9 upbm affinity estimate (log intensity, higher = more binding, comparable within an allelic series)
